These entries were drawn from the full list.
aSyn UTR act – Activators via SNCA 5'UTR binding, MLPCN; alpha-synuclein 5'UTR reporter, activators screen; activity score, % (tested at 7.5 µM), hits read low; 300,000 compounds, 7.1% hits; AID 1814, 2009; in the data active means activity score below about -60%
* marks the source's active call; other numbers are inactive results.

SMILES | aSyn UTR act
O=C(Nc1ccc(N2CCOCC2)cc1)Nc1cnsn1 | -114*
Cc1cc(/C=N/n2cnnc2)c(C)n1-c1ccc(OCc2ccc(F)cc2)cc1 | -73*
C/C(=N\Nc1cc(N2CCOCC2)ncn1)c1cccc([N+](=O)[O-])c1 | -81*
COc1ccc(/C=C/c2cc(=O)c3cc(Cl)ccc3o2)cc1 | -253*
CC(=O)Nc1ccc(-c2nc3c(C)cccc3[nH]2)cc1 | -141*
c1ccc(CSc2ccc(-c3cccnc3)nn2)cc1 | -117*
O=C(Nc1nc(-c2ccc3c(c2)OCO3)cs1)C1CC1 | -184*
COc1cccc(C2Nc3ccccc3C(=O)N2c2ccc(F)cc2)c1O (configuration not stated) | -99*
O=c1c2ccccc2ncn1CCOc1ccccc1[N+](=O)[O-] | -63*
COc1ccc(-c2csc(Nc3cccc(C)n3)n2)cc1C | -216*
O=C(O)c1ccc(/C=N/Nc2ccc(F)cc2F)cc1 | -111*
Cc1cc(NC(=O)CCSc2ccccc2)ccc1Br | -62*
Cc1cc(C)n(-c2nc(Nc3ccccc3C(F)(F)F)nc(-n3nc(C)cc3C)n2)n1 | 62
CCCCNc1nc2cccnc2s1 | -78*
COc1ccc(C(=O)O/N=C(\N)c2ccc(Br)cc2)cc1 | -174*
COc1ccc(/C=C/C(=O)c2c(O)cc(C)oc2=O)c(OC)c1 | -230*
Cc1ccc(NC(=O)CN2C(=O)N/C(=C/c3ccc(N4CCOCC4)cc3)C2=O)cc1 | -118*
COc1ccc(-c2nc(=S)c3c([nH]2)Oc2ccc(C)cc2C3)cc1O | -76*
CCOc1ccc(-c2noc(-c3cccnc3)n2)cc1OC | -95*
C=CCS/C(=N\n1cnc2ccccc2c1=O)N1CCCCC1 | -86*
NC(=O)COC(=O)c1ccccc1Nc1ccc(SC(F)F)cc1 | -82*
COc1ccc(-c2cc(C(=O)Nc3cc(C)on3)no2)cc1 | -71*
Cc1cccc(C(=O)Nc2nc3ccc(S(C)(=O)=O)cc3s2)c1 | -281*
O=C(Cn1c(/C=C/c2ccccc2)nc2ccccc21)Nc1ccc(F)cc1 | -72*
Cn1/c(=N\NC(=O)C2CCCCC2)sc2ccccc21 | -141*
SMILES | aSyn UTR act
Cn1cccc1CNC(=O)Nc1ccc(Cl)cc1 | -115*
Cc1cc(C(=O)N(C)C)sc1-c1ccccc1 | -132*
COc1ccc2c(c1)CC/C2=N\OC(=O)c1ccccc1OC | -65*
O=c1[nH][nH]c(-c2ccccc2O)c1C(C[N+](=O)[O-])c1ccc(Cl)cc1Cl (configuration not stated) | -83*
CC(C)N(Cc1nccn1C)C(=O)CCc1nnc(CCCc2ccccc2)o1 | -120*
Cc1nc2c(-c3ccc(Cl)cc3)cnn2c2c1CCC2 | -123*
Cc1cc(-c2nc3ncccc3o2)ccc1N | -111*
O=C(c1cc2cc(Br)ccc2o1)N1CCOCC1 | -85*
COc1cc(Cl)ccc1OCc1cc(C(=O)N2C[C@@H]3CCC[C@H]2C3)no1 | -176*
Cc1nc(SCC(=O)c2cccs2)c2oc3ccccc3c2n1 | -134*
COC(=O)Cc1ccc(NC(=O)c2ccc(Br)o2)cc1 | -153*
CCc1sc(C(=O)Nc2ncccc2C)cc1C | -67*
N=c1oc2cc(O)ccc2cc1C(=O)Nc1ccc(Cl)cc1 | -126*
[O-]/[N+](=C/c1ccc(F)cc1)c1ccc(Cl)cc1 | -177*
Nc1c(C(=O)Nc2cccc(C(=O)O)c2)sc2nc3c(cc12)CCCC3 | 77
CCOC(=O)Cc1cc(=O)[nH]c(Nc2nc3ccccc3o2)n1 | -83*
COc1ccc(N(C)C(=O)c2ccc3c(Cl)c4c(nc3c2)CCCC4)c(OC)c1 | -88*
Cc1ccc(/C=N/NC(=O)c2ccco2)cc1 | -94*
O=C(NCc1ccco1)c1cc(-c2ccc(F)cc2)on1 | -198*
Cc1ccc2nc(-c3ccc(N)cc3)sc2c1 | 90
Nc1ccc2nc(-c3ccccn3)[nH]c2c1 | -161*
N#C/C(=C\c1cc(Cl)c(OCc2ccc(Cl)cc2)c(Cl)c1)C(N)=O | -143*
COc1ccc(-c2cn3c(C)c(C(=O)Nc4cccc(C)n4)sc3n2)cc1 | -97*
CCN1CCN(C(=O)c2ccc(-c3nc4ccccc4s3)s2)CC1 | -66*
CCCNC(=O)c1ccc2c(=O)c(O)c(-c3ccc(C)cc3)[nH]c2c1 | 69
SMILES | aSyn UTR act
CC1CCN(c2nc3ccc(C(=O)O)cc3s2)CC1 | 106
On1c(-c2ccccc2)nc2ccc(Cl)cc21 | -149*
Nc1ccc(C#Cc2ccc3oc4ccccc4c(=O)c3c2)cc1 | -66*
CC(=O)NC(c1ccc(C(C)C)cc1)c1ccc2cccnc2c1O (configuration not stated) | 67
COC(=O)c1cccc(NC(=O)NC23CC4CC(CC(C4)C2)C3)c1 | -98*
CCCCCCOc1ccc(OCC(O)CN2C(=O)NC(C)(C)C2=O)cc1 (configuration not stated) | -128*
COc1cc(SC)ccc1C(=O)Nc1ccc(Cl)cn1 | 100
Clc1ccc(OCc2noc(-c3ccsc3)n2)c(Cl)c1 | -170*
Nc1nc2ccccc2cc1-c1cccs1 | -121*
Cc1csc(N/N=C\c2cccnc2)n1 | -116*

Assay outcomes (PubChem)
